A selection: hits, their analogues and other compounds. The true share with any hit is near 3%.
SENP7 inh – blocks the human protease SENP7. Q9BQF6. inhibition, % at 5 µM. actives 1.5% (n = 330,000). recombinant SENP7, Z-RLRGG-aminoluciferin luminescence, 40 min;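 active means inhibition above about 50% at the single test dose, limit read from the data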;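 further: plate controls were DMSO with enzyme for no effect and no enzyme buffer wells for full effect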
SENP8 block-1 – SENP8 protease inhibition | actives 1.2% (n = 330,000) | inhibition, % at 10 µM | purified SENP8, Z-RLRGG-aminoluciferin cleavage, luminescence; in the data active means inhibition above about 50%
Target sequence (Q96LD8 whole entry, looked up): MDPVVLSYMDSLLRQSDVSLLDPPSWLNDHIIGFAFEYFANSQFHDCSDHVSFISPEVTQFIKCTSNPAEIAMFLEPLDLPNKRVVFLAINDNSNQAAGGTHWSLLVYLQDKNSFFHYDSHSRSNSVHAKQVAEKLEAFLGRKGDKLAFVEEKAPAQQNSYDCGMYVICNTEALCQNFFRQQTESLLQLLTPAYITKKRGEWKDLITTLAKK
PPC-1+TRAIL kill – PPC-1 cancer cell killing with TRAIL present; PPC-1 cells + TRAIL, ATPLite viability luminescence; cell killing (% activity), % at 4 µM or 5 µM; actives 0.41% (n = 220,000);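 active means cell killing above 50% in the first pass at 4 µM, then a duplicate retest at 5 µM averaging 50% or more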;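 further: plate controls were cells with TRAIL plus DMSO for no effect and medium-only wells lacking cells for full effect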
SENP6 inh – SENP6 protease inhibition; Recombinant SENP6 catalytic domain, aminoluciferin luminescence; inhibition, % at 10 µM; actives 1.8% (n = 330,000); Q9GZR1;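 active means inhibition above about 50% at the single tested dose, limit read from the data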;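 further: plate controls were DMSO wells with enzyme for no effect and DMSO wells lacking enzyme for full effect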
Target sequence (Q9GZR1 628-1112 limits assumed): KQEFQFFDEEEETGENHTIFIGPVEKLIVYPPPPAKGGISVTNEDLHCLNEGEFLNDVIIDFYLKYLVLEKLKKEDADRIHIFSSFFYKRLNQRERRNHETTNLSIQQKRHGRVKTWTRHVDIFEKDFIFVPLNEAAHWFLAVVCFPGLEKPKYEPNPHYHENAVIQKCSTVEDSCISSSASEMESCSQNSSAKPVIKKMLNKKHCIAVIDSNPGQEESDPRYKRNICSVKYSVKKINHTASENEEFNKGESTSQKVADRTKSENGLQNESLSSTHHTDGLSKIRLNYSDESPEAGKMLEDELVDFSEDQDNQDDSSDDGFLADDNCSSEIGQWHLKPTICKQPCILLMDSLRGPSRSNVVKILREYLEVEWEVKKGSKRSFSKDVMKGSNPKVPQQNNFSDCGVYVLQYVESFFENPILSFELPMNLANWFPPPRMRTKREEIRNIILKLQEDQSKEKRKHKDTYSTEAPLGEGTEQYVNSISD
C8 TRAIL sens – sensitizes caspase-8 expressing cells to TRAIL | NB7+C8 cells + TRAIL, ATPlite viability luminescence | inhibition (viability loss, TRAIL sensitization), % at 10 µM | actives 1% (n = 360,000) | AID 624354;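 active means compounds causing at least 50% loss of cell viability in the single-dose screen, relative to plate controls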
SENP8 block-2 – blocks human SENP8 cleavage of Nedd8 substrate | recombinant SENP8, Nedd8 substrate fluorescence | inhibition, % at 20 µM | actives 0.64% (n = 360,000); in the data active means inhibition mostly above about 40%, no sharp cut-off; inactive means mostly below about 27%
SENP8 conf – confirmation of human SENP8 protease inhibitors. shares compounds with SENP7 inh. Recombinant SENP8, Z-RLRGG-aminoluciferin luminescence, 60 min. inhibition, % at 12.5 µM. actives 40% (n = 6,200). AID 488912;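 active means mean inhibition across replicates above about 50%, limit read from the data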
SENP6 confirm – human SENP6 inhibition, confirmed; recombinant SENP6, Z-RLRGG-aminoluciferin luminescence; shares compounds with SENP7 inh; actives 58% (n = 6,200); AID 488915; inhibition, % at 12.5 µM
SENP7 conf – human SENP7 inhibition, confirmed; shares compounds with SENP7 inh; inhibition, % at 12.5 µM; actives 69% (n = 6,200); recombinant SENP7, Z-RLRGG-aminoluciferin luminescence, 40 min; AID 488917
Casp3 select – inhibits human caspase-3 in SENP selectivity test | shares compounds with SENP7 inh | actives 60% (n = 6,200) | inhibition, % at 12.5 µM | AID 488918 | purified caspase-3, Z-DEVD-aminoluciferin luminescence, 60 min;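 active means mean inhibition above about 50%, limit read from the data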;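 further: plate controls were enzyme with DMSO for no effect and wells without caspase-3 for full effect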
SENP luc ctr – interferes with luciferase luminescence in SENP counter-screen. Pre-incubated SENP8/Z-RLRGG-aminoluciferin, luciferase luminescence interference. actives 39% (n = 6,200). shares compounds with SENP7 inh. inhibition, % at 12.5 µM;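 active means mean inhibition above about 50% when retested at one dose, limit read from the data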;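 further: plate controls were DMSO wells with completed reaction for no effect and substrate without enzyme for full effect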
Starred values were filed as active, the others as inactive; i = inactive; x = no result shown.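 How the source made its calls, unless noted: active means mean inhibition above about 50% in the one-dose retest (limit read from the data); inactive means the rest.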

SMILES	SENP7 inh	SENP8 block-1	PPC-1+TRAIL kill	SENP6 inh	C8 TRAIL sens	SENP8 block-2	SENP8 conf	SENP6 confirm	SENP7 conf	Casp3 select	SENP luc ctr
CCCCOc1ccc(C(=O)NC)cc1	-10.0	-19.3	-8.2	-8.2	-1.4	21.9	x	x	x	x	x
Cc1ccc(C(=O)Oc2cc(-c3ccccc3)no2)cc1	0.2	0.9	-11.2	0.8	-8.8	3.2	x	x	x	x	x
Brc1ccc(-c2nc(-c3ccccn3)no2)o1	89.1*	86.9*	41.2	89.0*	42.6	1.7	92.6*	93.5*	100.8*	96.2*	91.6*
CCCc1ccc(-c2ccc(F)c(N)c2)nc1	95.7*	93.9*	38.3	95.2*	69.2*	-6.9	94.2*	97.3*	102.6*	96.7*	95.7*
Cc1ccc(C(=O)Nc2nc(C)c(C(=O)Nc3ccc4c(c3)CCC4)s2)cc1	41.8	17.5	-10.0	65.9*	-3.0	-115.1	37.9	31.5	64.8*	48.7	6.4
COc1ccc(OC)c(C2C(C(=O)c3ccco3)=C(O)C(=O)N2CC2CCCO2)c1 (stereo not given)	10.7	-0.9	x	1.9	-9.5	19.6	x	x	x	x	x
O=C(/C=C/c1ccc(Cl)cc1Cl)N1CCc2ccccc21	91.6*	51.2*	38.5	69.6*	61.0*	11.0	35.1	31.1	25.7	64.0*	12.6
COC(=O)[C@@]12C[C@@H](CC(=O)N3CCCC3)C(=O)N(Cc3ccccc3)C1=CCC(C)(C)C2	x	x	x	x	-2.9	23.5	x	x	x	x	x
CC1CCN(c2cc(N(C)CCO)c([N+](=O)[O-])c3nonc23)CC1	90.2*	4.0	2.1	2.2	-3.3	27.8	9.2	6.7	-1.6	-4.7	-7.1
COc1cccc(C(=O)O/N=C(\N)c2ccncc2)c1	67.4*	43.5	18.2	-1.0	52.9*	7.3	46.8	44.4	78.1*	82.6*	58.9*
O=C(c1ccc2c(c1)OCCCO2)c1cccs1	49.6	29.9	31.7	53.8*	24.0	10.0	51.5*	49.6	82.2*	66.4*	63.3*
Cc1ccccc1NC(=O)c1onc2c1CCCC2	54.6*	65.7*	15.8	82.9*	22.6	7.6	21.6	62.8*	90.2*	84.7*	72.4*
O=C(Nc1sc2c(c1C(=O)O)CCC2)c1ccco1	90.7*	91.1*	-7.7	97.0*	-9.0	-81.3	93.7*	94.3*	100.6*	95.6*	93.3*
Cc1cccc(NC(=O)Nc2ccc3c(c2)CCC3)c1	62.4*	-10.7	x	34.3	21.9	3.5	3.0	-4.9	-1.2	17.7	-11.5
COc1cccc(NC(=O)Cc2ccccc2)c1	78.4*	67.0*	5.0	74.0*	24.9	18.0	69.8*	65.2*	89.8*	83.3*	76.3*
C=CCNC(=O)CSc1nnc(-c2cccc(S(=O)(=O)N3CCOCC3)c2)o1	x	x	x	x	-6.2	7.9	x	x	x	x	x
CCCCOC(=O)Nc1ccc(S(=O)(=O)Nc2nc(C)cc(C)n2)cc1	-4.5	-6.9	43.4	8.4	-1.9	21.1	x	x	x	x	x
Cc1ccsc1/C=N/NC(=O)c1ccccn1	47.0	30.2	13.8	61.1*	12.1	-2.6	49.6	40.5	78.3*	84.0*	60.4*
O/C(=C\c1ccc2ccccc2n1)c1ccc(O)cc1O	92.3*	92.8*	47.9	91.3*	65.7*	28.3	95.4*	95.8*	101.7*	92.1*	47.0
Cc1cccc(NC(=O)c2ccc3nccnc3c2)n1	2.7	-4.0	x	7.6	10.8	-13.3	x	x	x	x	x
c1ccc(-c2nc3ccccc3o2)nc1	-3.2	-7.9	2.7	12.7	5.1	-6.6	x	x	x	x	x
CCc1cc(=O)oc2cc(OCc3ccc(C(=O)O)o3)ccc12	-2.2	-7.2	x	2.8	2.2	-115.6	x	x	x	x	x
Oc1ccccc1OCc1nc2ccccc2s1	80.9*	69.6*	44.5	82.2*	1.3	9.6	-4.5	76.1*	93.6*	78.2*	80.0*
COc1cccc(NC(=O)Nc2ccc3c(c2)CCC3)c1	66.7*	52.1*	x	57.9*	20.2	4.4	1.0	14.4	83.0*	x	31.2
CC(=Nc1cccc(O)c1)c1sc2ccccc2c1O	89.7*	89.7*	35.3	91.1*	10.0	-5.0	84.3*	81.7*	93.2*	54.2*	72.3*
SMILES	SENP7 inh	SENP8 block-1	PPC-1+TRAIL kill	SENP6 inh	C8 TRAIL sens	SENP8 block-2	SENP8 conf	SENP6 confirm	SENP7 conf	Casp3 select	SENP luc ctr
O=C(NCc1cc(C(F)(F)F)ccc1Cl)c1cccc2c1C(=O)c1ccc(-c3ccc(OC(F)(F)F)cc3)cc1S2(=O)=O	12.3	-4.0	x	-0.4	x	x	x	x	x	x	x
Clc1ccc(COn2nnc3ccccc32)c(Cl)c1	36.0	10.4	13.4	60.0*	13.3	-7.9	45.8	46.2	76.6*	35.7	47.0
Clc1ccc(C2=Nc3cc(Cl)ccc3OC2)cc1	81.3*	75.8*	8.9	81.3*	3.7	10.7	14.8	11.7	19.9	41.1	-5.5
CN1N=C(/C=C/c2ccccc2)CCC1=O	72.7*	60.9*	4.7	68.6*	10.3	4.9	60.5*	63.2*	91.6*	88.9*	67.6*
Cc1ccc(NC(=O)c2cc(F)c(F)cc2Cl)nc1	4.2	-8.3	19.7	-13.6	17.3	3.9	x	x	x	x	x
O=C(O)c1c2c(nc3ccccc13)/C(=C/c1ccc(OC(F)F)cc1)CCC2	-0.1	-5.4	x	29.1	1.5	-276.2	x	x	x	x	x
O=C(/C=C/Nc1ccccc1C(F)(F)F)c1ccco1	68.6*	54.1*	x	76.9*	58.7*	-26.6	2.1	59.5*	86.6*	51.1*	43.6
CC(=O)N1CCc2cc(S(=O)(=O)NCC(=O)NCc3ccc(Cl)cc3)ccc21	-1.6	-8.9	x	7.2	1.2	15.7	x	x	x	x	x
O=C(O)c1ccc(-c2nc(-c3ccc(Cl)cc3Cl)cs2)cc1	0.7	-7.2	22.6	59.7*	-4.0	-33.9	32.2	36.5	48.6	11.7	21.3
Cc1ccc(F)cc1C(=O)N1CCCCC1c1cc(C(=O)Nc2cccc(C#N)c2)no1 (stereo not given)	x	x	x	x	12.8	4.7	x	x	x	x	x
Clc1c(-c2ccccc2)nc2ccccn12	54.5*	55.4*	x	64.7*	6.2	-217.4	-9.2	45.8	79.7*	65.8*	47.4
Cc1csc(NC(=O)c2ccc(C(=O)Nc3nc(C)cs3)cc2)n1	14.0	17.3	3.9	25.0	x	x	x	x	x	x	x
O=S(=O)(Cc1ccccc1)N(O)c1ccccc1	2.4	-1.7	x	-13.6	10.2	19.1	x	x	x	x	x
